Structures are written as SMILES. This is part of a sample that, as a whole, favours compounds with a hit. Of some 83,000 tested, about 20% had one in any assay.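 Assay: single dose, 48 h. Readout: percent growth (0 = no net growth; negative = cell death). Active: <10.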 Unmarked numbers belong to inactive results. The source made the active and inactive calls.

Common to all, as to test: NCI-60 one-dose screen, 48 h (100 = growth as untreated, 0 = no growth, -100 = all killed)
What all share (conditions): 10 µM unless noted

In test [1] the test system is SR leukemia.
Test [2] has as its system RPMI-8226 leukemia.
In test [3] the test system is OVCAR-8 ovarian.
In test [4] the test system is OVCAR-5 ovarian.
Test [5] relates to OVCAR-4 ovarian.
The test system of test [6] is SK-OV-3 ovarian.
Test [7] concerns IGROV1 ovarian.
Test [8] relates to OVCAR-3 ovarian.
Test [9] has as its system HS 578T breast.
The subject of test [10] is NCI/ADR-RES ovarian.

For the molecule `NS(=O)(=O)c1ccc(N=Nc2c(O)n(Cc3ccccc3)c3ccc(Cl)cc23)cc1`, the growth in test [1] was 60.2%; in [2], 90.7%; in test [3] it was 65.1%; in test [4], 86.8%; in test [5] it was 28.7%; in test [6] it was 74.3%. The growth in [7] is 84%; in [8], 89.4%; in [9] it was 44.8%; in test [10] it was 82.5%.

As to `O=C1Nc2ccccc2/C1=C/c1cccn1CCCCn1c2ccccc2c(=O)c2ccccc21`, the growth was 80.1% in test [1]; 33.5% in test [2]; 58.8% in test [3]; 77.9% in test [4]; 65.8% in [5]; 94.6% in test [6]. For the same molecule, the growth is 77.3% in test [7], 86.7% in test [8], 86.3% in test [9] and 73.9% in [10].

Take `CCCCNC(=O)Oc1ccc(/C(=C(/C)Cc2ccc(OC)cc2)c2ccc(OCCN3CCCC3)cc2)cc1`: the growth in [1] was -54.1% (active); in test [2] it was 1.62% (active); in [3] it was 69.6%; in test [4], 86%; in test [5], 68.9%; in test [6] it was 89.1%. The growth in test [7] is 85.5%; in test [8], 56.1%; in test [9], 50.4%; in test [10], 81.5%.

On to `COc1cc2c(cc1OC)C(C)N(S(N)(=O)=O)CC2` (configuration not stated), for which the growth was 82.3% in test [1]; 96.4% in [2]; 97% in [3]; 82.6% in test [4]; 105% in test [5]; 103% in test [6]. The growth is 97.9% in [7], 99.2% in test [8], 105% in test [9] and 96.9% in test [10].

As for `O=S(=O)(Nc1ccc(F)cc1F)c1ccc(-c2cnc(C3CC3)o2)cc1`, the growth was 10.9% in test [1]; 18.1% in test [2]; 38.4% in test [3]; 51.8% in [4]; 46.8% in [5]; 45.6% in [6]. Moreover, the growth in test [7] is 32.6%; in test [8] it was 13.4%; in test [9] it was 27.4%; in test [10], 19.4%.

For `CS(=O)(=O)Nc1cc(-c2ccc3ncnc(Nc4ccc5c(cnn5Cc5ccc(F)cc5)c4)c3c2)cnc1Cl`, the growth in [1] was 34%; in test [2], 9.43% (active); in [3] it was 67.9%; in [4] it was 44.7%; in test [5], 71%; in [6], 47.5%. The growth is -15.7% (active) in test [7], 9.71% (active) in test [8], -9.56% (active) in [9] and 90% in [10].

With `CC(=O)Oc1ccc(/C(=C(\C)c2ccc(Cl)cc2)c2ccc(OCCN3CCCCC3)cc2)cc1`, the growth in test [1] is -27.3% (active); in test [2], 9.5% (active); in [3] it was 57.1%; in test [4], 75.1%; in [5], 57.1%; in test [6] it was 54.6%. In addition, the growth was 61.8% in test [7], 66.7% in test [8], 52.9% in [9] and 50% in [10].

Regarding `Ic1ccc(OCCCCn2ccnc2)cc1`, the growth in [1] is 45.1%; in test [2], 73.5%; in [3], 95.5%; in test [4], 64.4%; in test [5], 44.7%; in test [6], 80.9%. Besides, the growth in test [7] is 71.9%; in [8], 39.2%; in [9], 90.2%; in [10], 90.7%.

For `COc1cc(OCc2cccc(Br)c2C)cc(OC)c1C=O`, the growth is 82.6% in [1]; 52.8% in test [2]; 89.9% in [3]; 55.5% in test [4]; 67.7% in [5]; 94.8% in test [6]. The growth in test [7] was 61.8%; in test [8], 87.1%; in [9], 89.1%; in test [10], 89.7%.

In the case of `CCc1ccccc1-n1c(-c2ccc(OC)cc2)cc(-c2ccc(OC)cc2)c(C#N)c1=O`, the growth in test [1] is 98.4%; in [2], 105%; in test [3], 41.7%; in test [4], 92.7%; in [5] it was 85.9%; in test [6], 54%. The growth in [7] was 85.5%; in [8], 82.2%; in [9], 17.9%; in test [10], 72.4%.

With `O=C(Nc1ccc(OS(=O)(=O)c2ccc(F)cc2)cc1)C1CCCCCC1`, the growth in test [1] is 70.2%; in test [2], 78%; in test [4], 99.7%; in test [5] it was 98.5%; in test [6], 97.5%; in test [7], 118%. Besides, the growth in test [8] was 96.1%; in test [9] it was 82.4%; in test [10], 82.1%.

In the case of `COc1ccc(-c2cc(-c3cccnc3)nc3sc4c(=O)[nH]c(-c5ccc(Cl)cc5)nc4c23)cc1OC`, the growth in test [1] was 87.5%; in [2], 88.8%; in test [4] it was 98.2%; in test [5] it was 87.9%; in test [6], 95.2%; in [7], 90.3%. The growth is 102% in [8], 92% in test [9] and 98% in test [10].

Take `O=C(Nc1cccc(-c2ccc(Cl)c(C(F)(F)F)c2)c1)C1CCN(Cc2cccc3cccnc23)CC1`: the growth in test [1] was -25.7% (active); in test [2] it was -27.3% (active); in [4], 70.2%; in test [5], 17.4%; in test [6], 55.4%; in test [7], -56.2% (active). Further, the growth is -66.4% (active) in [8], 5.48% (active) in test [9] and 0.0048% (active) in test [10].

Source of the values: PubChem BioAssay (NCI).
